Molecules are shown by their SMILES. Among all 290,000 compounds or so, about 27,000 (9.3%) were called active. The sample holds actives, similar compounds and a random draw of the others, so the mix is not that of the screen. Rule as the data show it: active = inhibition mostly above about 28% (no sharp cut-off); inactive = mostly below about 43%.

The source of these data is PubChem BioAssay AID2315 (National Center for Advancing Translational Sciences (NCATS), 2010).

This assay in a line: A qHTS for Small Molecule Inhibitors of Shiga Toxin. Also: 0% is about no effect. The conditions noted are these: Vero cells, Shiga toxin protein synthesis inhibition reporter; at 38.7 µM, active compounds read high.
Usually inhibition stands for the relative decrease from the control value, in per cent. On to `O=C(Nc1ccccc1)c1ccco1`, for which the inhibition was 19.7% (inactive). Under `O=C(OCc1ccccc1F)c1ccc2c(c1)OCCO2` stands 104% (active); under `O=C(COC(=O)c1ccccn1)Nc1cccc2ccccc12`, -15.8% (inactive). As to `Cc1cnc(NC(=O)CSc2nnc(-c3ccccc3)n2Cc2ccccc2)s1`, the inhibition was -7.47% (inactive). Under `Cc1c(NC(=O)Nc2cccc([N+](=O)[O-])c2)c(=O)n(-c2ccccc2)n1C` stands -5.21% (inactive); under `C=CCN(C(=O)Nc1ccc2c(c1)nc(C)n2C)c1ccccc1`, 46.7% (active); under `COc1cc(C(C(=O)NC2CCCC2)N(C(=O)c2ccco2)c2ccccc2C(C)=O)cc(OC)c1OC` (centres undefined), -3.47% (inactive). The value for `Fc1ccc(COc2ccc(-c3nnco3)cc2)cc1` was 63.9% (active); that for `O=C(c1ccccc1)N1CCN(C(=O)N2CCCCC2)CC1` was -25.1% (inactive). Regarding `Cc1cccc(C(=O)Nc2ccc(C(=O)N/N=C/c3cccc(C)n3)cc2)c1`, the inhibition was 3.17% (inactive). The value for `Cc1ccccc1OCC(=O)NNC(=O)c1cc(S(=O)(=O)N(C)C)ccc1N1CCCC1` was -3.25% (inactive). Under `CC(=O)c1cccc(NC(=O)C2CCN(C(=O)c3ccccc3Cl)CC2)c1` stands -18.7% (inactive).

On to `O=C(Cn1ncc2c3ccccc3n(Cc3ccccc3)c2c1=O)NCc1ccccn1`, for which the inhibition was 16.1% (inactive). Under `O=C(COc1cc2oc(=O)c3c(c2cc1Cl)CCC3)NCCCN1CCOCC1` stands -7.49% (inactive). In the case of `Cc1ccc(C(=O)Nc2nnc(C3=COCCO3)o2)cc1C`, the inhibition was 12.4% (inactive).

Take `COc1cc(C2/C(=C(\O)c3ccc4c(c3)CC(C)O4)C(=O)C(=O)N2c2nnc(C)s2)cc(OC)c1OC` (centres undefined): the inhibition is -6.77% (inactive). Turning to `COc1ccc(/C=C/C(=O)Nc2cccnc2)cc1OC`, the inhibition was 51.8% (active). The value for `CC(=O)c1ccc2c(c1)c1ccccc1n2CC(C)C` was -9.15% (inactive); that for `CC(C)CCn1c(=O)c2c(nc3n2CCCN3Cc2ccccc2)n(C)c1=O` was -11.9% (inactive); that for `COC(=O)C(C)n1cnc2c(nnn2-c2cccc(Cl)c2)c1=O` (centres undefined) was 26% (inactive). The value for `COC(=O)C1[C@H]2SC(C)(C)C(C(=O)OC)N2C(=O)N1Cc1nc2ccccc2s1` (some centres undefined) was 5.52% (inactive).

For `OCCC1CN(Cc2cnc(-c3ccccc3)s2)CCN1CCc1ccccc1` (centres undefined), the inhibition was -10.1% (inactive). The value for `Cc1ccc2c(c1)c1ncnc(N3CCc4ccccc4C3)c1n2C` was 61.5% (active). Under `COc1ccccc1N1CC(C(=O)Nc2nnc(SCC(=O)NC(C)C)s2)CC1=O` (centres undefined) stands 4.29% (inactive); under `O=C(CCc1nnc2ccc(NCCCN3CCCC3=O)nn12)NCc1ccccc1Cl`, 20.3% (inactive).

With `COc1ccccc1OCC(=O)Nc1c2c(nn1-c1ccc(F)cc1)CS(=O)(=O)C2`, the inhibition is -5.46% (inactive). As to `COc1cc(CC(=O)Nc2nc(-c3ccc(F)c(F)c3)cs2)cc(OC)c1OC`, the inhibition was -5.98% (inactive). The value for `COc1ccc(/C=C2\SC(=O)N(CCC(=O)NCCCn3ccnc3)C2=O)cc1` was 65.3% (active). Under `COCCNc1nc(-n2nc(C)cc2C)nc2sc3c(c12)CCCC3` stands 51.2% (active); under `c1ccc(Cc2ccc(OCCn3ccnc3)cc2)cc1`, 1.57% (inactive).

`O=c1cc(-c2ccc(O)cc2)oc2c(-c3cc(-c4cc(=O)c5c(O)cc(O)cc5o4)ccc3O)c(O)ccc12`: the inhibition was -1.7% (inactive). For the compound `CCN(C(=O)CN1C(=O)/C(=C/c2ccc(F)cc2)SC1=S)C1CCS(=O)(=O)C1` (centres undefined), the inhibition was -8.73% (inactive).

For the compound `CCOC(=O)c1nn(-c2cccc(C)c2)cc1C(=O)c1ccccc1`, the inhibition is 152% (active). The value for `CCCCCCCCC(=O)NCCOc1ccccc1` was -16.7% (inactive); that for `Cc1nn(C)c(C(=O)NNC(=S)NC2CCCCC2)c1Cl` was 14.6% (inactive); that for `Cc1nc2ccc(NC(=S)N3CCC(C)CC3)cc2nc1C` was 33.9% (active).

As to `N#C/C=C1\Sc2ccccc2C(=O)N1CC(=O)N1CCN(S(=O)(=O)c2ccccc2)CC1`, the inhibition was 122% (active). The value for `COCCNC(=O)CCCN1C(=O)c2ccccc2Sc2ncccc21` was -19.8% (inactive). On to `Cc1ccnc(N2C(=O)c3ccc([N+](=O)[O-])cc3C2=O)c1`, for which the inhibition is 2.61% (inactive). Under `O=C(O)CCc1cccnc1` stands -4.95% (inactive).

For `CCc1nnc(NC(=O)CCC(=O)N2CCN(c3cc(C)ccc3C)CC2)s1`, the inhibition is 2.43% (inactive). Under `O=C(NC1CCCC1)C1CCN(C(=O)Nc2cccc(Cl)c2)CC1` stands -5.04% (inactive); under `CCOc1ccc(-n2c(SCC(N)=O)nnc2-c2ccco2)cc1`, 1.48% (inactive).

Regarding `CCn1cc(C(=O)OCC(=O)Nc2cccc(C)c2)c(=O)c2ccc(C)nc21`, the inhibition is 12.3% (inactive). The value for `O=C(NCCc1ccccn1)c1nc(Cn2cc([N+](=O)[O-])cn2)no1` was -5.12% (inactive). Consider `COc1ccc(N(CC(=O)Nc2cc(OC)ccc2OC)S(=O)(=O)c2c(C)noc2C)cc1`, for which the inhibition was -2.51% (inactive).

For `O=C(CSc1nc2ccc([N+](=O)[O-])cc2[nH]1)c1ccc(Cl)cc1`, the inhibition is -3.36% (inactive). The value for `CCOC(=O)c1ccccc1NC(=O)CSc1nc2ccccc2c(=O)[nH]1` was -5.65% (inactive); that for `Oc1ccc(N=Nc2nccs2)c(O)c1` was 58.3% (active); that for `CC(C)Oc1ccc(/C=C(\NC(=O)/C=C/c2ccco2)C(=O)NCCc2nc3ccccc3[nH]2)cc1` was 14.2% (inactive). The value for `CN(C)c1nc(=Nc2cccc(Cl)c2)ss1` was 77% (active); that for `COc1cccc(N(CC(=O)NCc2ccccc2)C(=O)CCC(=O)Nc2nccs2)c1` was -2.69% (inactive). Under `CC(=O)c1c(C)oc2ccc(NS(=O)(=O)c3ccc(C(=O)O)cc3)cc12` stands 18.1% (inactive); under `CCOc1ccc(C(=O)Nc2nccs2)cc1[N+](=O)[O-]`, 69.4% (active).

For the compound `O=C(O)c1ccccc1-c1ccccc1C(=O)Nc1ccccc1Br`, the inhibition is 10.4% (inactive).

`CN1CCN(c2ccc(NC(=O)c3ccc4c(c3)[nH]c(=O)n4Cc3ccc(F)cc3)cc2)CC1`: the inhibition was -1.72% (inactive). Under `CCOc1ccccc1-c1nc(CN2CCC(C(=O)N3CCOCC3)CC2)c(C)o1` stands -7.77% (inactive); under `CN(C(=O)CSc1nc(C2CC2)nc2ccccc12)c1nc(-c2ccccc2)cs1`, 14.4% (inactive).

Turning to `COc1ccc(N2CCN(C(=O)c3cn(C)c4ccc(S(=O)(=O)N5CCOCC5)cc4c3=O)CC2)cc1`, the inhibition was -3.12% (inactive).

`COc1ccc(OC)c(-c2csc(-c3cccs3)n2)c1`: the inhibition is 45.3% (active).

In the case of `CC(=O)c1c(C)oc2ccc(NS(=O)(=O)c3ccccc3)cc12`, the inhibition is -6.31% (inactive).

Take `COc1cc2cc(C(=O)N/N=C/c3cccc(OC)c3OC)[nH]c2cc1OC`: the inhibition was 3.08% (inactive).

For the compound `COc1ccc(CNC(=O)C2CCN(S(=O)(=O)c3ccc(SC)cc3)CC2)cc1`, the inhibition was -9.94% (inactive). The value for `COc1ccc2[nH]c(=O)c(CN(Cc3cccnc3)S(=O)(=O)c3ccccc3F)cc2c1` was -10.7% (inactive). The value for `COCn1c(C(O)c2ccccc2)cc2ccccc21` (centres undefined) was -6.57% (inactive); that for `O=C(c1cccc(Cl)c1)N1CCN(Cc2ccccc2)CC1` was -19.8% (inactive). Under `Cc1c(C(N)=O)sc2ncn(CCOc3ccccc3)c(=O)c12` stands 59.8% (inactive).

As to `C=Cc1ccc(C(=O)N2CCCC(CCC(=O)N3CCN(c4ccccn4)CC3)C2)cc1` (centres undefined), the inhibition was 4.52% (inactive). For the compound `CCCNC(=O)CCc1c(C)nc2c(c(C)nn2-c2ccc(C)cc2)c1C`, the inhibition is -2.23% (inactive). The value for `O=C(Nc1ccc(S(=O)(=O)Nc2ncccn2)cc1)C12CC3CC(CC(C3)C1)C2` was 17.2% (inactive); that for `C/C(CC(=O)NC(C)(C)C)=N\NC(=O)c1ccco1` was 70.6% (active); that for `COc1ccc(N(CC(=O)N2CCOCC2)S(=O)(=O)c2ccccc2)cc1Cl` was -9.7% (inactive).

In the case of `CN(Cc1cccnc1)C(=O)c1cc(COc2ccc3ncccc3c2)on1`, the inhibition is 21.5% (inactive).

For the compound `O=C(NNC(=O)c1cccnc1)Nc1ccccc1`, the inhibition is 2.5% (inactive). The value for `COc1ccc(-n2cnnc2SCC(=O)Nc2cccc(S(N)(=O)=O)c2)cc1` was -21.7% (inactive); that for `COc1ccc(OC)c(S(=O)(=O)n2c([N+](=O)[O-])cnc2C)c1` was -7.62% (inactive); that for `COc1ccccc1C1/C(=C(/O)c2ccc(C)cc2)C(=O)C(=O)N1Cc1ccco1` (centres undefined) was -8.56% (inactive).

Consider `CC1CCC(NC(=O)c2ccc(N3CCCC3=O)cc2)CC1` (centres undefined), for which the inhibition is 56.6% (active). Under `CN(C)c1cccc(C(=O)N2CCC(n3nccc3NC(=O)C3CCOC3)CC2)c1` (centres undefined) stands -1.93% (inactive). Under `Cc1ccccc1CNC(=O)CCC(=O)N1Cc2ccccc2Oc2ncccc21` stands 13.6% (inactive); under `COc1ccc(N2CCN(C(=O)c3cccs3)CC2)cc1`, 41.6% (inactive); under `COc1ccc(OC)c(NC(=O)c2cccc(S(=O)(=O)N3CCN(C(C)=O)CC3)c2)c1`, 1.91% (inactive). Under `O=C(/C=C/c1ccc([N+](=O)[O-])o1)NNC(=O)c1ccc(F)cc1` stands 120% (active).

`Cc1cc2cc3c(cc2nc1SCC(=O)Nc1c(C)cccc1C)CCC3`: the inhibition is -6.77% (inactive). Under `Cc1nn(-c2ccccc2)c(C)c1NC(=O)CCl` stands 16.7% (inactive); under `O=C(Nc1cccc(Cl)c1Cl)c1ccccc1NC(=O)C1CC=CCC1C(=O)O` (centres undefined), 35.7% (active); under `OC(COc1ccc(F)cc1Cl)CN1CCc2ccccc2C1` (centres undefined), 16.9% (inactive). Under `COC1=C/C(=C/c2c(N)n3nc(CC(=O)N4CCOCC4)sc3nc2=O)C=CC1=O` stands -2.63% (inactive); under `CN(CCc1ccccn1)C(=O)c1ccc(OC2CCN(CCc3ccccc3)CC2)cc1`, 24.5% (inactive); under `O=C(CNC(=O)COc1ccccc1)NCCc1ccccn1`, -6.4% (inactive).

For the compound `Cc1cc(C)c(C#N)c(SCc2ccc3c(c2)OCO3)n1`, the inhibition was 26.6% (inactive). With `FC(F)(F)C1CCCN(c2nsc3ccccc23)C1` (centres undefined), the inhibition was -5.61% (inactive).

On to `Cc1[nH]c2ccccc2c1C(=O)CN1CCCC(C)C1` (centres undefined), for which the inhibition was -6.74% (inactive). `CCn1c(Cc2cccs2)nnc1SCC(=O)c1ccc(C)cc1`: the inhibition was 41.4% (active).
